Source: PubChem BioAssay (NCI)
The panel holds about 79,000 compounds, 15% with a hit somewhere; the sample as a whole holds those more often. Calls of active or inactive are those of the source. Cut-off read from the data, not from the text of the source: active = growth inhibition above about 70%; inactive = the rest.

Test: NCI Yeast Anticancer Drug Screen. Data for the sgs1 mgt1 strain (AID 161);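 note: 0% = growth of cultures given vehicle only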
Settings: S. cerevisiae sgs1 mgt1 strain, at 5.0 µM (retest, dose inferred, filed as 0.5), stronger effect = higher value
In short: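 Read-out: growth inhibition vs vehicle controls. Cells: mutant yeast strain deficient in DNA damage repair.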
For CCCCC#C[I+]c1ccccc1, the growth inhibition was 54% (inactive). For CCOC(=O)C1C(c2cccc(OC)c2O)c2cc3c(cc2OC1(C)N1CCCC1)OCO3 (centres undefined), the growth inhibition was -2% (inactive). With Nc1ncnc2nn(C3OC(CO)C(O)C3O)nc12 (centres undefined) the growth inhibition was -7% (inactive). With Nc1nc(-c2ccc3c(c2)Sc2ccccc2O3)cs1 the growth inhibition was 57% (inactive). With O=C1C=CC(Nc2cccc([N+](=O)[O-])c2)C1Nc1cccc([N+](=O)[O-])c1 (centres undefined) the growth inhibition was -11% (inactive). With O=C(CC(=O)c1ccccc1)CC(=O)c1ccccc1 the growth inhibition was 38% (inactive). In the case of Fc1ccc(CSC(=S)Nc2ccc(Br)cc2)cc1, the growth inhibition is reported as 11% (inactive). With Cc1cc([N+](=O)[O-])c2nnnn2c1 the growth inhibition was 0% (inactive). With CN(c1ccc(C(N)=O)cc1)c1c(O)c2ccccc2[nH]c1=O the growth inhibition was 1% (inactive). In the case of O=C(/C=C\c1cccc2ccccc12)c1ccccn1, the growth inhibition is reported as 12% (inactive). With COc1ccc2c(c1)CCc1c(CO)c(COC(=O)NC(C)C)n(C)c1-2 the growth inhibition was 96% (active). For O=C1CC(O)CC(=O)C1=C(O)CCCCCCCCCCc1ccccc1 (centres undefined), the growth inhibition was 36% (inactive). For CC1CCN(CCCOC(=O)c2ccccc2)CC1, the growth inhibition was 35% (inactive). With Cc1ccc(S(=O)(=O)OC2COC3C(OS(=O)(=O)c4ccc(C)cc4)COC23)cc1 (centres undefined) the growth inhibition was 12% (inactive). For Cc1nn(C(=S)S)c(C)c1N=Nc1cccc(F)c1, the growth inhibition was 5% (inactive). For O=C1C(=Cc2ccccc2O)N=C(c2ccccc2)N1n1c(-c2ccccc2)nc2ccccc2c1=O, the growth inhibition was 0% (inactive). For O=C1/C(=C/c2ccccc2)CNC/C1=C\c1ccccc1, the growth inhibition was -7% (inactive). In the case of Cc1cc(Br)c(P(=O)(O)O)cc1[N+](=O)[O-], the growth inhibition is reported as -3% (inactive). For Oc1cc(Cc2ccccc2)c(Cc2ccccc2)cc1O, the growth inhibition was -8% (inactive). For O=S1(=O)CCN(c2ccccc2CC(c2c[nH]c3ccccc23)c2c[nH]c3ccccc23)CC1, the growth inhibition was 3% (inactive). With CCCCCC(O)C(C)CO (centres undefined) the growth inhibition was -2% (inactive). With Cc1cc(=O)c2cc(N=Cc3ccc([N+](=O)[O-])o3)ccc2o1 the growth inhibition was -6% (inactive). In the case of CN(C)C(=S)/N=c1\ssc(=S)n1Cc1ccco1, the growth inhibition is reported as -15% (inactive). For O=[N+]([O-])c1ccc2nc(Nc3ccccc3)c(Nc3ccccc3)nc2c1, the growth inhibition was -1% (inactive). With CC(=O)NC(CCC(=O)O)C(=O)O.[NH-]C1CCCCC1[NH-].[Pt+2] (centres undefined) the growth inhibition was 98% (active). In the case of CC(=O)Oc1c2c(c(C)c3ccccc13)C(=O)c1cccnc1C2=O, the growth inhibition is reported as 5% (inactive). For C=C1C(=O)OC2C(C)C3C=CC(=O)[C@@]3(C)C(OC(=O)/C(C)=C/C)C1[C@@H]2OC(C)=O (some centres undefined), the growth inhibition was 13% (inactive). For O=C(O)/C=C/c1ccc2c(c1)CC1(Cc3ccccc3C1)C2, the growth inhibition was 84% (active). In the case of C(=C\c1ccc(-[n+]2nc(-c3ccccc3)nn2-c2ccccc2)cc1)/c1ccccc1, the growth inhibition is reported as 79% (active). In the case of O=CC(O)C(O)C(O)C(O)C(=O)NCCCCCCCCCCCCNC(=O)C(O)C(O)C(O)C(O)C=O (centres undefined), the growth inhibition is reported as -20% (inactive). With CCCCCCCCCCN(CCCCCCCCCC)CC(O)c1cc(-c2ccccc2)nc2ccccc12 (centres undefined) the growth inhibition was -22% (inactive). For CC1(C)C(=O)C(C(Cl)(Cl)Cl)=C(Cl)C(=O)C1(Cl)Cl, the growth inhibition was 38% (inactive). In the case of Cc1cccc2c1CC1(C2)Cc2c(C)cccc2C1=O (centres undefined), the growth inhibition is reported as -23% (inactive). For Oc1c(Cl)cc(C(c2cc(Cl)c(O)c(Cl)c2)C(c2cc(Cl)c(O)c(Cl)c2)c2cc(Cl)c(O)c(Cl)c2)cc1Cl, the growth inhibition was 99% (active). In the case of Cc1ccc(S(=O)(=O)NC(Cc2ccccc2)C(=O)CCl)cc1 (centres undefined), the growth inhibition is reported as 74% (active). With CCOC(=O)/C(C#N)=C/c1coc2cc(C)cc(C)c2c1=O the growth inhibition was -3% (inactive). With CN(C)/N=C\C1CC=CCC1 (centres undefined) the growth inhibition was -58% (inactive). For NCC(=O)N/N=C/c1ccc([N+](=O)[O-])o1, the growth inhibition was 0% (inactive). In the case of CCc1cc(CC)c(-c2ccco2)c(COC(=O)NC)c1, the growth inhibition is reported as -4% (inactive).
